Measured values as given in PubChem BioAssay AID1347165 (National Center for Advancing Translational Sciences (NCATS), 2019).
In all, about 220,000 compounds went through this assay and about 5,700 (2.6%) were called active. Roughly 18% stayed inconclusive and do not appear here. Calls follow the shape of the dose curve; as a rule, active = well fitted inhibition curve with a large enough effect; inconclusive = small, poorly fitted or top-dose-only effect; inactive = no such curve, though single readings can be large or run the other way. Shown is part of a subset that was picked to be rich in actives.

target: Lysine-specific demethylase 5B (Homo sapiens) (UniProt Q9UGL1); assay: Primary screen for KDM5B Histone Demethylases FDH-coupled qHTS; settings: FDH-coupled NADH fluorescence (FDH is formaldehyde dehydrogenase); series mostly up to 57.7 µM; activity change, negative = inhibition: at the top concentration; also: nearly all actives have a fitted effect of over 70% in size; as to activity change, negative = inhibition: 0% is about no effect
Sequence (Q9UGL1 whole entry, looked up): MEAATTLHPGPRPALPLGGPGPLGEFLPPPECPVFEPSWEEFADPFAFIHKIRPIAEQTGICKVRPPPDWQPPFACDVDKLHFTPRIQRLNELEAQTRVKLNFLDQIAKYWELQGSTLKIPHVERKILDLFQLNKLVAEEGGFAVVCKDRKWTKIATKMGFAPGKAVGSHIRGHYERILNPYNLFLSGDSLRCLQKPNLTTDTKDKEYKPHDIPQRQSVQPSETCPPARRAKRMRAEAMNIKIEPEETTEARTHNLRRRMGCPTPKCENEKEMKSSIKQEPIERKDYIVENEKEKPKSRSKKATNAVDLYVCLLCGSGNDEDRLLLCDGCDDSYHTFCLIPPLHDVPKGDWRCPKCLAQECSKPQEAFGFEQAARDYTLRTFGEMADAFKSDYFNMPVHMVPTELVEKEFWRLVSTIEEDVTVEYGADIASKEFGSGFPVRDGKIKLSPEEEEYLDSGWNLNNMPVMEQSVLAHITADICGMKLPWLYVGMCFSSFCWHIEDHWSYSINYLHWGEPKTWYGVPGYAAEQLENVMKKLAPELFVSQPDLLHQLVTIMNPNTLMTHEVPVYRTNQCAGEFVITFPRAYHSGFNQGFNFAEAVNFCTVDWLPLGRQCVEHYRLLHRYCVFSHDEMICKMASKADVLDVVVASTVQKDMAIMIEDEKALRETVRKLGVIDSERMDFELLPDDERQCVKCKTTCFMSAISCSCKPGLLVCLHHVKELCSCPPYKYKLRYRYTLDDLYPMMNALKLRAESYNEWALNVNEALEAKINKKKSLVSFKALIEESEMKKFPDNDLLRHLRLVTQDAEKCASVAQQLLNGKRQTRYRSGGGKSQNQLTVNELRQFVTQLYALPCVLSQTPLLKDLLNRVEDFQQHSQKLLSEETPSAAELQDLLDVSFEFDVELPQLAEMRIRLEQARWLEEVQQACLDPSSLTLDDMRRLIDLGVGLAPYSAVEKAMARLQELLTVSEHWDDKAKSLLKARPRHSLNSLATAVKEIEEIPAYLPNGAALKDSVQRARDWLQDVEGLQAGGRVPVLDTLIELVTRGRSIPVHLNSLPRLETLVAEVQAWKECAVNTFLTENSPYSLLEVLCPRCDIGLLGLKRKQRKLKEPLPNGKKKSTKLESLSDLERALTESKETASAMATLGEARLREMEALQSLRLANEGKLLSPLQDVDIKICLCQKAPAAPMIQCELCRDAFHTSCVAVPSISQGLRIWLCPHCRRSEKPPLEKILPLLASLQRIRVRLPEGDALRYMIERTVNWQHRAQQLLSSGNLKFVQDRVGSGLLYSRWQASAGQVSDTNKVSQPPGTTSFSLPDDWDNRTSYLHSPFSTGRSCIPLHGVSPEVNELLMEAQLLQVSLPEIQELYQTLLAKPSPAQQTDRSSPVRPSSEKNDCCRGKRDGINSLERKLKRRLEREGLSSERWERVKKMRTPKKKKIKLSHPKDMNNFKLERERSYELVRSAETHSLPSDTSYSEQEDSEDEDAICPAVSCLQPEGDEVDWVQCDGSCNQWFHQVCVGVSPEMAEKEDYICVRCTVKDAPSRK
From the text: Assay Submitter (PI): Qin Yan, Ph.D. (Yale University) and Xiaodong Cheng, Ph.D. (MD Anderson) This project was funded as part of the NCI NEXT Program and Chemical Biology Consortium (CBC) The histone demethylases, KDM5A and KDM5B catalyze the demethylation of lysine 4 on histone H3 (H3K4me3/2). They are overexpressed in a variety of cancers and have been implicated in cancer cell growth, metastasis, drug resistance, and tumor growth. KDM5A is amplified and overexpressed in breast and gastric cancer; and is translocated in leukemia. While KDM5B is highly expressed in human mammary tumors and breast cancer cell lines, but not in normal adult breast tissue. Moreover, knockdown of KDM5B leads to upregulation of tumor suppressor genes, including BRCA1. The goal of this project is to employ qHTS to identify selective small molecule inhibitors of KDM5A/B demethylase activity to better understand the role of KDM5 in cancer and to develop novel therapies. We employed an FDH-coupled assay previously reported by Sakurai et al. to monitor in vitro KDM5 demethylase activity. Compounds showing dose response inhibition are re-acquired, validated, and tested for non-specific interference with the formaldehyde dehydrogenase (FDH) counterscreen. True inhibitors are validated using an AlphaLisa secondary screen, which employs an H3K4(me2-1)-specific antibody to monitor demethylation of a biotin-tagged H3K4(me3) peptide substrate. Inhibitors are profiled against KDM4A and KDM6A AlphaLisa counterscreens to determine level of demethylase specificity; and against the TruHits counterscreen to eliminate non-specific inhibitory activity on the AlphaLISA detection method. Selective inhibitors identified from the primary and secondary screening are tested in cells using immunofluorescence to monitor global H3K4 tri-methylation as a measure of KDM5A/B inhibition. Early Translation Branch (ETB) National Center for Advancing Translational Sciences (NCATS), Rockville, MD National Institute of Health (NIH), Bethesda, Maryland [1] Sakurai, M et al. A miniaturized screen for inhibitors of Jumonji histone demethylases. Mol Biosyst. 2010 Feb;6(2):357-64. doi: 10.1039/b912993f. Epub 2009 Oct 8.
Materials: 1536-well Black, solid bottom, medium binding assay plate is purchased from Greiner Bio-one. The enzymes (KDM5B) and substrate (H3K4me3/2) are provided by the principal investigators. The buffer for this assay is composed of 50mM HEPES at pH 7.5 with 0.01% Tween-20. FDH coupled Demethylase qHTS protocol: Three microliter enzyme mix (buffer + 200nM KDM5BDeltaAP final concentration) is dispensed into the assay plate using the BioRAPTR Flying Reagent Dispenser (FRD; […]). Compound (at various final concentration) and control solution is pin transferred to the assay plate using the Kalypsys 1536-pin tool apparatus. The assay plate is incubated for 10 min at room temperature followed by addition of 1uL substrate mix (buffer + 100uM ascorbic acid, 50uM ferrous ammonium sulfate, 12.5uM H3K4Me3, 25uM a-ketoglutarate, 0.25 mM NAD+, 0.25 U/mL formaldehyde dehydrogenase using the FRD yielding a total reaction volume of 4 uL. Initial fluorescence (Read1) is detected using the PerkinElmer ViewLux plate reader equipped with 340 nm excitation and 450 nm emission filters. The final fluorescence (Read2) signal is obtained after 30 min of room temperature incubation. Delta RFU is calculated (Read2 - Read1) and is used to generated dose response curves.
Potency is read from the fitted curve at half-maximal effect.

Activity change, negative = inhibition, inactive:
Cc1ccc(CNC(=O)Cn2c(=O)ccc3cc(S(=O)(=O)N4CCC(C)CC4)ccc32)o1 -0.492%
CN(C)c1ccc(C(=O)N[C@H]2C[C@H]3C(=O)NC[C@@H](CCC(=O)N4CCCCC4)N3C2)cc1 -22.1%
CCOC(=O)CN(CCOC)C(=O)CCCc1ccccc1 15%
COc1ccc(C(=O)N[C@@H]2C[C@H](COc3cccc(C)n3)[C@@H](O)[C@H]2O)cc1 -15.3% [at 86.2 µM]
COc1cccc(CN2CCOC3CCN(C(=O)c4cccnc4)CC3C2=O)c1 (centres undefined) -15.9% [at 86.2 µM]
Nc1cc(OCC(F)(F)F)cc(OCC(F)(F)C(F)F)c1 8.06%
O=C(NCCc1ccc(Cl)cc1)c1ccc2nc(CCc3ccccc3)oc2c1 -15%
O=C(O)c1cc(Br)c(Cl)[nH]1 -0.612%
O=C(NCCc1c[nH]c2ccc(Cl)cc12)c1ccccc1 -16.9%
O=C(O)Cc1ccc(NC(=O)Nc2cccc3ccccc23)cc1 19.1%
CCc1cc(CC)n(-c2nc3c(c(=O)n(C)c(=O)n3C)n2C)n1 15.4%
COc1cc(CNCC(O)c2ccccc2)ccc1Oc1nnnn1-c1ccccc1 (centres undefined) 22.5%
CCc1nc(-c2ccc(OC3CCN(C(=O)Cc4c[nH]c5ccccc45)C3)cc2)no1 (centres undefined) 7.34%
Cc1ccc(C)c(NC(=O)C(c2ccccc2)n2cnc3c2c(=O)n(C)c(=O)n3C)c1 (centres undefined) -13.9%
O=C1Nc2ccc(Br)cc2C(=O)N2CCN(C(=O)C3CCCCC3)C[C@H]12 -26.5% [at 86.2 µM]
CC(=O)c1ccccc1NC(=O)CCc1ncc(-c2c(F)cccc2F)o1 -23.2%
Cn1c(=O)c2c(nc(SCC(=O)Nc3ccccc3F)n2Cc2ccccc2)n(C)c1=O -9.27%
Cc1oc2ccn(Cc3cccc(F)c3)c(=O)c2c1C(=O)NCc1cccnc1 1.67%
CCCCc1ccc(C(=O)NCc2cccnc2)cc1 12.1%
Cc1ccccc1NC(=O)Cn1c(=O)n(Cc2ccco2)c(=O)c2ccc(C(=O)NC3CCCC3)cc21 -27.5%
O=C(Nc1ccc(F)cc1F)c1ccc2c(c1)n(Cc1cccc(F)c1)c(=O)c1ccnn12 -0.702%
COCCCNC(=O)c1ccc2c(c1)n(Cc1cccc(OC)c1)c(=O)c1ccnn12 -15%
O=C(c1ccc(F)cc1)N1CCN(c2cc(-c3ccc(F)cc3)[nH]n2)CC1 -11.3%
COc1ccc(C(C)=O)cc1CN1CCN(C/C=C/c2ccccc2)CC1 -9.81%
O=C(NCC1Cn2cccc2C(=O)N1Cc1ccccc1)c1ccc(F)cc1 (centres undefined) 0.623%
COCc1nc(CCNC(=O)CCc2ccccc2)no1 0.693%
Cc1ccccc1CN1C(=O)c2ccccc2Sc2ccc(C(=O)NCCCN3CCOCC3)cc21 -1.46%

Potency, active:
Cn1cc([C@@H](NC(=O)CCc2cn3ccccc3n2)C2CC(O)C2)cn1 (some centres undefined) 31.6 µM
COc1ccccc1-c1ccc(C(=O)O)cc1 112 µM
CC(=O)NC1(C)CCN(Cc2cnc(-c3ccc4c(ccn4C)c3)s2)CC1 35.5 µM
CN(C)c1cccc(-c2cn(C)c(=O)n3cc(COc4ccc(Cl)cc4)nc23)c1 25.1 µM
CCc1nc2nccc(-c3ccco3)n2n1 28.2 µM
COc1cccc(CNC(=O)N2CCCC3(C2)Nc2cccnc2NC3=NC2CCCC2)c1 (centres undefined) 28.2 µM
CN(CC1CCN(CCc2cccc(F)c2)CC1)C(=O)c1cn2cccnc2n1 28.2 µM
